Measurements as given in PubChem BioAssay.
Active and inactive are the calls of the source. No rule for the calls is given here.

Assays:
[1] = system: Botulinum neurotoxin type F light chain protease (Clostridium botulinum); test: Botulinum neurotoxin type F light chain protease inhibition, multiplex microsphere flow cytometry, validation set (AID 588459); settings: multiplex microsphere protease substrate cleavage assay, at 10 µM, hits give high values
[2] = molecular target: Botulinum neurotoxin type A (Clostridium botulinum) (UniProt P0DPI0); test: BoNT/A light chain protease inhibitors, biochemical, multiplex microsphere flow cytometry, validation set (AID 588460); settings: at 10 µM, hits give high values
[3] = molecular target: Lethal factor (Bacillus anthracis) (UniProt P15917); test: Lethal factor protease inhibitors, Bacillus anthracis, multiplex microsphere cleavage assay, validation set (AID 588461); settings: flow cytometry, at 10 µM, hits give high values

Measured: inhibition

Chain of Lethal factor (Bacillus anthracis) (P15917 whole entry, looked up): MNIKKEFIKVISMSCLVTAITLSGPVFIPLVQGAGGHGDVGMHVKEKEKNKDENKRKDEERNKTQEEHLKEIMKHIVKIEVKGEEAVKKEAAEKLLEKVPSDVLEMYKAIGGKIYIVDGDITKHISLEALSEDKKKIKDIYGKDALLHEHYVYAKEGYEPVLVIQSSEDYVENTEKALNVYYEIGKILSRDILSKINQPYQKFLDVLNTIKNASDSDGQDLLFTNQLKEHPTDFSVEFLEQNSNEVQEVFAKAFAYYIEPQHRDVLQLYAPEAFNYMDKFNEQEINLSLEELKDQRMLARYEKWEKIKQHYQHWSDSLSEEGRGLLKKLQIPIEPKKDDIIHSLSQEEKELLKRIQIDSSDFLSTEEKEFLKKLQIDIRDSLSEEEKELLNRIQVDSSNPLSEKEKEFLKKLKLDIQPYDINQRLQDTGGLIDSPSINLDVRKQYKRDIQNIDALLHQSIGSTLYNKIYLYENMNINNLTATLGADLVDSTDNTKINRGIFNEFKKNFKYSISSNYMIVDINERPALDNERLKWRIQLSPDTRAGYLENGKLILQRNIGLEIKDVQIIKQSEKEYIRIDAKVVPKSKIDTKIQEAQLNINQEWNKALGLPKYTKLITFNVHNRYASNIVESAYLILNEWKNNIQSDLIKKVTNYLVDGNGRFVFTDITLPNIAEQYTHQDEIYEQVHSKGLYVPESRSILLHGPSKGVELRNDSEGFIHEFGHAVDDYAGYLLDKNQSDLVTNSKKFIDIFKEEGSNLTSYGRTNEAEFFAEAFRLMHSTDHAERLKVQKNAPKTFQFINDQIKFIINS
Chain of Botulinum neurotoxin type A (Clostridium botulinum) (P0DPI0 whole entry, looked up): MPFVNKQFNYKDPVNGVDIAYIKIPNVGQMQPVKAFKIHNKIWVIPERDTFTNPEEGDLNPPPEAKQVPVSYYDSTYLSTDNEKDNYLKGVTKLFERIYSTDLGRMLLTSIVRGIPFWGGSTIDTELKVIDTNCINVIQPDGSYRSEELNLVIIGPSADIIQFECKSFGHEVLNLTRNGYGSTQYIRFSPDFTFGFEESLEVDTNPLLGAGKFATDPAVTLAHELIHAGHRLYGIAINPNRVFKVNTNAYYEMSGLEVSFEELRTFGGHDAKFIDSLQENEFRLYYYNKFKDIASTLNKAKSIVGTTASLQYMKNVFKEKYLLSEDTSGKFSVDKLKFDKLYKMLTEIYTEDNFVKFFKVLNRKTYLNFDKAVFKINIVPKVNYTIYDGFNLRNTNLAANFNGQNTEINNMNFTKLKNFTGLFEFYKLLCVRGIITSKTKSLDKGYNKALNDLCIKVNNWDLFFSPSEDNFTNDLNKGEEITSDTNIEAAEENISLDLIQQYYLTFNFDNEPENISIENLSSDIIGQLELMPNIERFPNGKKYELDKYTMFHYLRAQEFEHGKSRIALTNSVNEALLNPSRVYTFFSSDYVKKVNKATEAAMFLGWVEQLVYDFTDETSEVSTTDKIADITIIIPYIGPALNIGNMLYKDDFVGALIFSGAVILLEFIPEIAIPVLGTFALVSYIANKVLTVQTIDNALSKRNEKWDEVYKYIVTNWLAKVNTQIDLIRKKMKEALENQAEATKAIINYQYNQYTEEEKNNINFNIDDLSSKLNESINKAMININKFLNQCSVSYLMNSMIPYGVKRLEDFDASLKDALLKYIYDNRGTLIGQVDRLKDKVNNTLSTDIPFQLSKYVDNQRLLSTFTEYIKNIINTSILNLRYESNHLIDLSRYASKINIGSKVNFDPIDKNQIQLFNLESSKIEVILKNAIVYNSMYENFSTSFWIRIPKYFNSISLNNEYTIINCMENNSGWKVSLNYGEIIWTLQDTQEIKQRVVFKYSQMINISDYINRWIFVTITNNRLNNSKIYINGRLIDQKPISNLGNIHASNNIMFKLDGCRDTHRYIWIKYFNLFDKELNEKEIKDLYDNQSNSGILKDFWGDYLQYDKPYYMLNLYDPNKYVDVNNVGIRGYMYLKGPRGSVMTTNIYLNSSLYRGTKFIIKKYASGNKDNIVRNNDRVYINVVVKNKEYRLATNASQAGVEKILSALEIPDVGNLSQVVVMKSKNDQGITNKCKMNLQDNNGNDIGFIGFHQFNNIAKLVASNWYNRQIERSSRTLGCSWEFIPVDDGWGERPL

COc1cc(C(=O)NCCCCCC(=O)O)cc(OC)c1OC
inactive: [1] 1.3% | [2] -0.4% | [3] -13.3%

CN(C)c1nc(N(C)C)nc(N(C)C)n1
inactive: [1] 6.4% | [2] 2.6% | [3] -4.2%

O=C1CC(c2ccc(OCCCCCOc3ccc(C4CC(=O)NC4=O)cc3)cc2)C(=O)N1 (stereo unspecified)
inactive: [1] 2.5% | [2] 1.1% | [3] 2.1%

CC(C)(C)OC(=O)COc1cc(OCC(=O)OC(C)(C)C)c2c(=O)cc(-c3ccccc3)oc2c1
inactive: [1] 1.4% | [2] 0.8% | [3] -7.2%

C[C@H]1C[C@H]2[C@@H]3CCC4=CC(=O)C=C[C@]4(C)[C@@]3(Cl)[C@@H](O)C[C@]2(C)[C@@]1(O)C(=O)CO
inactive: [1] 4.5% | [2] -0.1% | [3] 2.1%

C[C@]12CC[C@H]3[C@@H](CCC4=CC(=O)CC[C@@]43C)[C@@H]1CC[C@@H]2C(=O)CO
inactive: [1] 3.9% | [2] -2.4% | [3] -10%

CC(C)C12CN3CC(C(C)C)(CN(C1)C31C(=O)Nc3ccccc31)C2=O (stereo unspecified)
inactive: [1] 0.1% | [2] 0.7% | [3] 9%

O=C(c1ccc(Cl)cc1)C1CCCN(C(=O)/C=C/c2ccccn2)C1 (stereo unspecified)
inactive: [1] 2.6% | [2] -0.7% | [3] 6%

CCCN(CCC)C(=O)C(CCC(=O)O)NC(=O)c1ccccc1 (stereo unspecified)
inactive: [1] 0.5% | [2] -0.3% | [3] 8.6%

CCCCCCCCNC(C)C(O)c1ccc(SC(C)C)cc1 (stereo unspecified)
inactive: [1] -4.9% | [2] -1.5% | [3] -9.4%

CC1(C)C2CCC1(C)C(OCC[N+](C)(C)CC(=O)OC1CCCCC1)C2 (stereo unspecified)
inactive: [1] -1.7% | [2] -2.1% | [3] -1.9%

CC(C)CN1CCN(Cc2ccc3ncccc3c2)CC1CCO (stereo unspecified)
inactive: [1] -0.3% | [2] 0.8% | [3] 0.5%

O=C(CSCc1ccccc1)NCCCN1CCOCC1
inactive: [1] -2.9% | [2] -0.9% | [3] -8.8%

CC(C)N1C(=O)/C(=C\c2nc3ccccc3c(=O)[nH]2)c2ccccc21
inactive: [1] -0.2% | [2] -0.6% | [3] -0.1%

O=C(Nc1ccc(N2CCOCC2)cc1)c1ccc(-c2ccccc2[N+](=O)[O-])o1
inactive: [1] -2.6% | [2] -0.9% | [3] -10.4%

C=C(CC)C(=O)c1ccc(OCC(=O)O)c(Cl)c1Cl
inactive: [1] -6.2% | [2] -2.2% | [3] -10.3%

COc1c(C)cc(C(=O)C2CCCN(Cc3ccc(Oc4ncccn4)cc3)C2)cc1C (stereo unspecified)
inactive: [1] -2.8% | [2] -1.2% | [3] -4.4%

COc1cc(OC)c(-c2nc3cnccc3n2C)cc1OC
inactive: [1] -2.3% | [2] -1.9% | [3] -1.6%

CN1C(=O)NC(c2ccc(O)cc2)C2=C1CN(c1cccc3ccccc13)C2=O (stereo unspecified)
inactive: [1] 3.2% | [2] -1% | [3] -10.8%

COc1ccc(/C=C/C(=O)c2cc3cccc(OC)c3oc2=O)cc1
inactive: [1] 2.3% | [2] 2.8% | [3] 8.8%

CCN1CCn2c3c(c4cc(Cl)ccc42)CCCC31 (stereo unspecified)
inactive: [1] 0.6% | [2] 1.4% | [3] -8.7%

O=C(/C=C/c1ccco1)Nc1ccccc1C(=O)O
inactive: [1] 0.9% | [2] -0.2% | [3] 1.7%

CC(=O)OCC(=O)[C@@]1(O)CC[C@H]2[C@@H]3CCC4=CC(=O)CC[C@]4(C)[C@H]3[C@@H](O)C[C@@]21C
inactive: [1] -3.3% | [2] -3.5% | [3] -5.1%

Cc1ccc(SCC(=O)Nc2nccs2)cc1
inactive: [1] -4.8% | [2] -0.5% | [3] -5.6%

CN(C)C(=O)C(CCN1CCC(O)(c2ccc(Cl)cc2)CC1)(c1ccccc1)c1ccccc1
inactive: [1] -1.4% | [2] -1.4% | [3] 7.3%

CC(C)c1ccc(NC(=O)CNS(=O)(=O)c2ccc(F)cc2)cc1
inactive: [1] 1.6% | [2] -0.9% | [3] 2.8%

CCOC(=O)c1oc2cc(OCC(N)=O)ccc2c(=O)c1-c1ccc(OC)c(OC)c1
inactive: [1] -3.1% | [2] 1.1% | [3] 1.9%
